TEAD-YAP block – TEAD-YAP interaction inhibition; HEK-TIYL cells, TEAD-Gal4/YAP UAS-luciferase luminescence; inhibition, % at 9.12 µM; actives 1.4% (n = 640,000); AID 1259422; in the data active = inhibition above about 32%;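 note: 0% = median of test compound wells and 100% = reference inhibitor wells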
GPR151 activ – activators of human GPR151; Q8TDV0; PathHunter beta-arrestin GPR151 cells, luminescence; activation, % at 11.2 µM; actives 1% (n = 650,000); in the data active = activation above about 4.9%;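 note: 0% = median of compound wells and 100% = cells with positive control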
Target sequence (Q8TDV0 whole entry, looked up): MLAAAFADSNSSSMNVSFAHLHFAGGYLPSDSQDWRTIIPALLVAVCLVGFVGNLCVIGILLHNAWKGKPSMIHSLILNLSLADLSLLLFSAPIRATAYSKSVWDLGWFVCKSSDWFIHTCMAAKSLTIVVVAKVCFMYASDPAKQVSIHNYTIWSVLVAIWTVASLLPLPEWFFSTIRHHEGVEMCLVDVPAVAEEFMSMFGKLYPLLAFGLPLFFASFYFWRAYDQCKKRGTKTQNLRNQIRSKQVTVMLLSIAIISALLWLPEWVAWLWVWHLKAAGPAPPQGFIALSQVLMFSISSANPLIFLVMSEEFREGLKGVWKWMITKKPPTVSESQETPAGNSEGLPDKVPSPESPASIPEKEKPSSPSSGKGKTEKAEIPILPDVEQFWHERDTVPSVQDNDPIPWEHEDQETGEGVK
MITF inh – inhibitors of human MITF. O75030. AlphaScreen MITF homodimerization, bead proximity signal. inhibition, % at 2.6 µM. actives 0.91% (n = 650,000); in the data active = inhibition above about 50%;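 note: 0% = vehicle wells with protein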
FBW7 activator – activators of human E3 ligase FBW7; AlphaScreen FBW7–phospho-cyclin E peptide binding, activator screen; normalized activity (activation), % at 26.1 µM; actives 0.13% (n = 650,000); Q969H0; AID 1259310; in the data active = normalized activity above about 1.9%;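 note: purified mutant Fbw7 with reduced substrate affinity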
GPR151 conf act – human GPR151 activation, confirmation screen; GPR151 PathHunter beta-arrestin cells, luminescence, 90 min; % of EA-reagent control over plate median; 6,700 tested, under 10 active; shares compounds with GPR151 activ; activation, % at 11.2 µM;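 active = mean percent activation across replicates above the confirmation screen cutoff of 4.91%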
GPR119 counter – counter-screen for GPR151 activators: effect on human GPR119; shares compounds with GPR151 activ; GPR119 PathHunter beta-arrestin cells, luminescence, 90 min; 0 = compound-well median, 100 = enzyme-acceptor control; activation, % at 11.2 µM; actives 0.3% (n = 6,700);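 active = mean percent activation in the counterscreen above 29.09%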;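 note: counterscreen on off-target GPR119 to flag nonselective hits from the GPR151 activator screen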
* = called active by the depositor; . = no result given; ! = repeats disagree. Shown are actives, neighbours in structure and some others; about 3.5% of the full set was active somewhere.

SMILES	TEAD-YAP block	GPR151 activ	MITF inh	FBW7 activator	GPR151 conf act	GPR119 counter
O=c1cc(CO)oc(C(Nc2ccccn2)c2cccc(Cl)c2)c1O (centres undefined)	-10.0	5.0*	-0.1	-0.1	-0.3	11.5
CSCCCNC(=O)Cn1nnnc1CN1CCCCCC1	2.6	13.4*	7.1	0.1	0.2	3.0
O=C1/C(=C\N2CCCC2)c2ccccc2C(=O)N1c1ccccc1	2.7	5.0*	-5.4	0.0	0.1	-2.3
COc1ccccc1-c1nnc(NC(=O)CSC2=NCCS2)s1	-7.2	5.6*	4.1	0.0	0.9	4.8
O=C(NCCN1CCN(S(=O)(=O)c2ccccc2)CC1)C(=O)NCc1ccco1	5.0	5.7*	-2.5	0.3	0.3	-8.1
CC(=O)c1cccc(-c2nc(NCCN(C(C)C)C(C)C)c3ncn(C4CCCCC4)c3n2)c1	17.8	-2.9	-8.1	0.0	.	.
CCN1C(=O)[C@H]2[C@H]3[C@H](O)[C@H](O)C/C(=N\NC(=O)OCc4ccccc4)[C@@H]3CC[C@H]2C1=O	.	5.0*	8.8	-0.1	0.4	8.4
COc1cc(/C=N/NC(=O)CC(=O)N/N=C/c2ccc(O)c(OC)c2)ccc1O	1.6	0.7	2.5	0.2	.	.
COc1ccc(NC(=O)Cn2c(=O)oc3cc(S(=O)(=O)N4CCCC4)ccc32)cc1	14.2	5.0*	5.4	0.1	0.3	-2.1
COc1ccc(OCCOc2ccc(C)cc2[N+](=O)[O-])cc1	-54.8	0.8	11.2	0.4	.	.
COc1ccc(C(=O)CN2Cc3ccccc3C2=N)cc1OC	-84.3	0.5	11.8	-0.1	.	.
CCOC(=O)CCC(=O)Nc1c(C(=O)Nc2ccc(OC)cc2OC)oc2ccccc12	-7.0	0.5	-4.2	0.1	.	.
COc1cc(CNc2ncn[nH]2)ccc1OCc1cccc(C)c1	-28.6	5.1*	-11.2	-0.1	-0.7	-5.9
CC(=O)Nc1ccccc1NC(=O)C(C)Oc1cccc(C)c1 (centres undefined)	-1.5	26.6*	5.2	-0.1	-0.6	-12.6
Cc1ccc(CN2CCC(N(C)C(C)c3nccs3)CCC2=O)cc1 (centres undefined)	-4.0	5.2*	-0.7	-0.5	0.6	14.3
CCN(CC)Cc1c(C(=O)N/N=C/c2cccc([N+](=O)[O-])c2)nnn1-c1nonc1N	-10.2	9.9*	-10.9	0.1	0.1	-0.7
O=C(Nc1ccc(F)cc1)/C(Cl)=C/c1ccccc1	-18.9	-3.4	7.0	0.7	.	.
Cn1c(=O)[nH]c(=O)c2c1nc(NCCCN1CCOCC1)n2CCO	-5.9	10.1*	-0.4	-0.1	0.0	4.8
O=C(N[C@@H](Cc1ccccc1)C(=O)O)c1ccc(Cl)cc1Cl	0.8	5.0*	11.3	0.1	0.0	1.9
CC(=O)OC(C(=O)NCc1ccco1)c1ccncc1 (centres undefined)	-5.2	11.0*	-2.8	-0.2	1.7	5.5
Cc1n[nH]c(C)c1S(=O)(=O)Nc1cccc(Cl)c1	-9.8	0.4	-3.0	-0.1	.	.
Cc1ccc(C(=O)Nc2cc(C(N)=O)cc(C(N)=O)c2)cc1S(=O)(=O)N1CCCCC1	-2.2	6.4*	10.6	0.0	0.0	3.5
CCCCCC(=O)/C=C/[C@@H]1[C@@H](C/C=C\CCCC(=O)O)[C@@H](O)C[C@H]1O	.	5.5*	-2.2	.	1.0	7.1
Cc1nn(CC(=O)Nc2ccc(O)cc2)c(C)c1[N+](=O)[O-]	6.4	6.1*	18.6	0.4	-0.2	1.7
O=c1c2sccc2nc(SCc2cccc([N+](=O)[O-])c2)n1-c1ccc(Cl)cc1	-9.1	-1.6	5.3	0.0	.	.
SMILES	TEAD-YAP block	GPR151 activ	MITF inh	FBW7 activator	GPR151 conf act	GPR119 counter
CC1(C)C=C(c2ccc(O)cc2)CC(C)(C)N1	3.5	5.6*	9.2	-0.1	-0.5	-1.7
CS(=O)(=O)N(CC(=O)NCCSC1CCCCC1)c1ccc(Cl)c(Cl)c1	3.5	1.4	11.5	0.1	.	.
COc1ccc(NC(=O)COc2cccc(C)c2C)cc1	-18.8	7.5*	3.0	0.2	-0.3	14.2
CSc1cccc(NS(=O)(=O)c2ccc3c(c2)OCCN3C)c1	18.7	5.0*	0.6	-0.2	0.4	6.4
CC(=O)c1ccc(NC(=O)CN(C)S(=O)(=O)c2ccc3c(c2)C(C)(C)C(=O)N3C)cc1	3.5	-0.8	10.7	0.1	.	.
Cc1ccc(NC(=O)NC2(C(=O)NCc3ccncc3)CCCCC2)cc1	-12.0	5.4*	-10.8	-0.1	-0.7	2.0
Cc1ccc(OCC(=O)N/N=C\c2cccn2C)c([N+](=O)[O-])c1	-2.9	5.3*	18.0	0.1	-1.5	-9.9
C#CCNc1cc(-c2ccccc2)nc2ncnn12	-0.1	7.1*	-1.2	0.0	0.1	-2.8
O=C(NCCCC1CCCC1)c1cc(COc2cccc3cnccc23)on1	12.5	5.2*	-2.6	0.3	-0.2	-11.3
COc1ccc(C(=O)Oc2ccc(C#N)cc2)cc1	1.2	6.7*	4.6	1.2	-1.0	-1.1
COc1ccc(/C=C2\NC(=S)NC2=O)c2ccccc12	6.0	1.2	10.3	-0.1	.	.
N[C@H](Cc1cccc(C(F)(F)F)c1)c1nc2ccc(-c3cn[nH]c3)cc2c(=O)[nH]1	18.8	-1.6	3.9	-0.5	.	.
O=C(CSc1ncnc2c1nnn2-c1ccc(F)cc1)Nc1ccc2c(c1)OCCO2	5.6	-0.6	5.9	0.0	.	.
Cn1nnc2cc(NC(=O)NCc3ccccc3)ccc21	-8.6	6.3*	10.5	0.3	-0.5	-3.5
COc1ccc(C(=O)Nc2ccc3sc(C)nc3c2)cc1	-23.4	-1.4	9.0	0.1	.	.
Cc1nnc(SCC(=O)Nc2cccc(F)c2)n(N)c1=O	-5.9	-1.6	-0.2	0.0	.	.
Cc1sc2ncnc(NCc3ccc(Cl)cc3)c2c1C	-2.9	0.9	-3.6	0.1	.	.
COc1ccccc1/C=C/C(=O)OCC(=O)NC(=O)NC12CC3CC(CC(C3)C1)C2	0.8	5.5*	16.4	0.1	0.9	4.0
COc1ccc(/C=N\NC(=O)CNc2ccc(C)cc2)c(OC)c1	1.7	0.4	-4.0	0.0	.	.
O=C1Nc2cc(C(=O)NCCCN3CCCC3=O)ccc2S/C1=C\c1ccccc1	11.1	0.2	14.7	-0.2	.	.
Cc1cc(C)n2nc(SCC(=O)Nc3c(C)nn(-c4ccccc4)c3C)nc2n1	-9.3	5.4*	-3.1	0.1	1.7	2.4
O=C1CCCN1CCCNc1nc(-c2csc3ccccc23)nc2c1ncn2-c1ccccc1	10.8	5.8*	0.3	0.0	0.1	-5.2
CC1CCN(c2ccc(/C=N/NC(=O)Cn3nnc(-c4ccccc4)n3)cc2[N+](=O)[O-])CC1	5.3	1.0	14.9	0.0	.	.

Compound activity deposited in PubChem BioAssay by The Scripps Research Institute Molecular Screening Center.
